Screening data from PubChem.
IL1B cytotox = cytotoxicity in IL-1B stimulated HUVEC, primary screen, cytotoxicity control for IL-1B NFkB translocation project, imaging, Hoechst nuclear count, IL-1B stimulus. HUVEC cell count loss. cell count reduction, % at 2 µM. 0.41% of 94,000 active;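 active = cell count reduction more than 3 SD above the screen-wide mean, cut at about 70% in these data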
HUVEC tox TNFa = cytotoxicity in TNFa-stimulated HUVEC, primary screen, cytotoxicity control for VCAM1 expression modulator project, imaging, Hoechst nuclei count. HUVEC TNFalpha-stimulated, Hoechst cell count. cell count reduction, % at 2 µM. AID 848, 2007. 0.17% of 93,000 active;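 active = cell count reduction exceeding the screen mean by over 5 SD, scaled to untreated wells per plate, cut at about 78% in these data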;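 also: cells counted after 24 h of TNF alpha exposure following the 1 h pretreatment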
cytoskel mod = modifiers of F-actin cytoskeleton organization, primary screen, imaging, HUVEC, phalloidin staining, high-content imaging. AID 836, 2007. inhibition, % at 2 µM. HUVEC TNFa F-actin phalloidin imaging. 0.18% of 91,000 active;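 active = inhibition above the batch mean plus 3 SD and confirmed as a hit by visual image inspection, cut at about 30% in these data, passing the limit was not always enough; inconclusive = above the inhibition threshold but rejected on visual inspection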
NFkB transloc pot = enhancers of NFkB p65 translocation in HUVEC – imaging, IL-1B stimulus, high-content imaging, primary screen. HUVEC IL-1B NFkB p65 nuclear translocation imaging. activation, % at 2 µM. 0.3% of 94,000 active;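 active = activation above 40%, about the mean plus 3 SD, also judged a hit on visual image review; inconclusive = activation above 40% but not a hit on visual review; inactive = activation not above 40% and no visual hit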;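 also: percent activation is computed from the nuclear over cytoplasmic p65 intensity ratio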
IL1B NFkB inh = inhibitors of IL-1B driven NFkB p65 nuclear import, primary screen, imaging, HUVEC, IL-1B stimulus, high-content imaging. AID 796, 2007. inhibition, % at 2 µM. 0.43% of 94,000 active. HUVEC IL-1B NFkB p65 nuclear translocation imaging;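 active = inhibition above about 30% together with a positive call from visual inspection of the well image, limit read from the data; inconclusive = inhibition above a set limit but visual check negative; inactive = inhibition not above a set limit, visual check negative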;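 also: nuclear over cytoplasmic p65 intensity ratio measured by imaging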
VCAM1 TNFa inh = inhibitors of TNFa-induced VCAM1 expression, primary screen, imaging, HUVEC, TNFa stimulus, immunofluorescence. AID 802, 2007. inhibition, % at 2 µM. 0.48% of 95,000 active. HUVEC TNFa-induced VCAM-1 immunofluorescence, high-content imaging;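 active = inhibition above the batch mean plus 3 SD, with images confirmed as a hit by eye, cut at about 37% in these data; inconclusive = inhibition above that limit but hit not confirmed in images; inactive = inhibition not above that limit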
A number is an active result. Most compounds without a hit are left out; they make up all but 1.6% or so of the library.

Cc1ccc(C)c(N(CC(=O)NC2CCCC2)C(=O)c2cc3cc4cc(C)ccc4nc3s2)c1 was read as IL1B cytotox inactive, HUVEC tox TNFa 84, cytoskel mod inactive, NFkB transloc pot inactive, IL1B NFkB inh inactive and VCAM1 TNFa inh inactive.
`Cc1ccc(-c2nn(-c3ccccc3)cc2CN(Cc2ccccc2)C(=O)c2ccco2)o1` gave IL1B cytotox inactive, HUVEC tox TNFa inactive, cytoskel mod inactive, NFkB transloc pot 46, IL1B NFkB inh inactive and VCAM1 TNFa inh inactive.
For CCNS(=O)(=O)c1cc(OC)ccc1OC the results were IL1B cytotox inactive, HUVEC tox TNFa inactive, cytoskel mod inactive, NFkB transloc pot inactive, IL1B NFkB inh inactive and VCAM1 TNFa inh inactive.
`Nc1nnc(CCOc2ccccc2Cl)s1` gave IL1B cytotox inactive, HUVEC tox TNFa inactive, cytoskel mod inactive, NFkB transloc pot inactive, IL1B NFkB inh 61.2 and VCAM1 TNFa inh inactive.
Screening c1coc(CNc2nc3nonc3nc2NCc2ccco2)c1 returned IL1B cytotox inactive, HUVEC tox TNFa inactive, cytoskel mod inactive, NFkB transloc pot inactive, IL1B NFkB inh 52 and VCAM1 TNFa inh inactive.
Cc1cc(NC(=O)C(=O)NCCN2CCN(C(=O)c3cccs3)CC2)ccc1Br was read as IL1B cytotox inactive, HUVEC tox TNFa inactive, cytoskel mod 34.4, NFkB transloc pot inactive, IL1B NFkB inh inactive and VCAM1 TNFa inh inactive.
Screening COc1ccccc1NC=C1C(=O)OC(C)(C)OC1=O returned IL1B cytotox inactive, HUVEC tox TNFa inactive, cytoskel mod inactive, NFkB transloc pot inactive, IL1B NFkB inh 91 and VCAM1 TNFa inh inactive.
Screening COc1ccc(NC(=O)C2CCCCN2CC(=O)OCc2ccccc2)cc1OC (stereo not drawn) returned IL1B cytotox inactive, HUVEC tox TNFa inactive, cytoskel mod inactive, NFkB transloc pot inactive, IL1B NFkB inh inactive and VCAM1 TNFa inh inactive.
`O=C(OCn1nnc2ccccc2c1=O)c1cccnc1` gave IL1B cytotox inactive, HUVEC tox TNFa inactive, cytoskel mod inactive, NFkB transloc pot inactive, IL1B NFkB inh inactive and VCAM1 TNFa inh inactive.
O=C(c1ccco1)N1c2ccccc2Sc2ccccc21 was read as IL1B cytotox inactive, HUVEC tox TNFa inactive, cytoskel mod inactive, NFkB transloc pot inactive, IL1B NFkB inh inactive and VCAM1 TNFa inh inactive.
CCOC(=O)C(=O)/C(=C\N(C)C)c1onc(-c2c(Cl)cccc2Cl)c1C(=O)OC was read as IL1B cytotox inactive, HUVEC tox TNFa inactive, cytoskel mod inactive, NFkB transloc pot inactive, IL1B NFkB inh inactive and VCAM1 TNFa inh inactive.
Screening COc1ccc(-c2cn3ccc4ccccc4c3n2)cc1 returned IL1B cytotox inactive, HUVEC tox TNFa inactive, cytoskel mod inactive, NFkB transloc pot 40, IL1B NFkB inh inactive and VCAM1 TNFa inh inactive.
CCn1cc(C(=O)NCc2ccco2)c2cc(OC)c(OC)cc2c1=O was read as IL1B cytotox inactive, HUVEC tox TNFa inactive, cytoskel mod inactive, NFkB transloc pot inactive, IL1B NFkB inh inactive and VCAM1 TNFa inh inactive.
COc1ccc(C(=O)c2ccc(N(C)C)cc2)c(OC)c1 was read as IL1B cytotox inactive, HUVEC tox TNFa inactive, cytoskel mod inactive, NFkB transloc pot inactive, IL1B NFkB inh inactive and VCAM1 TNFa inh inactive.
Screening O=C(COc1ccc(S(=O)(=O)NC2CCCCC2)cc1Cl)N1CCN(c2ccccc2)CC1 returned IL1B cytotox inactive, HUVEC tox TNFa inactive, NFkB transloc pot inactive, IL1B NFkB inh inactive and VCAM1 TNFa inh inactive.
Screening OCCCCNc1cccc2ccccc12 returned IL1B cytotox inactive, HUVEC tox TNFa inactive, cytoskel mod inactive, NFkB transloc pot inactive, IL1B NFkB inh inactive and VCAM1 TNFa inh 43.
`CCOc1ccc(-n2cc(C(=O)NCc3ccco3)c3cc(OC)c(OC)cc3c2=O)cc1` gave IL1B cytotox inactive, HUVEC tox TNFa inactive, cytoskel mod 63.3, NFkB transloc pot inactive, IL1B NFkB inh inactive and VCAM1 TNFa inh inactive.
For CC(C)(C)SCCNC(=O)CN(c1ccc(F)cc1)S(C)(=O)=O the results were IL1B cytotox inactive, HUVEC tox TNFa 79.3, cytoskel mod inactive, NFkB transloc pot inactive, IL1B NFkB inh inactive and VCAM1 TNFa inh 90.0.
For CCOC(=O)Cn1nnnc1CN(CCc1ccccc1)Cc1cc2cc(CC)ccc2[nH]c1=O the results were IL1B cytotox inactive, HUVEC tox TNFa 83, NFkB transloc pot inactive, IL1B NFkB inh inactive and VCAM1 TNFa inh inconclusive.
For CCCNC(=O)N1CCN(c2ncccn2)CC1 the results were IL1B cytotox inactive, HUVEC tox TNFa inactive, cytoskel mod inactive, NFkB transloc pot 56.4, IL1B NFkB inh inactive and VCAM1 TNFa inh inactive.
Screening COC(=O)c1c(NC(=O)c2ccc(S(=O)(=O)N3CCOCC3)cc2)sc2c1CCN(C)C2 returned IL1B cytotox inactive, HUVEC tox TNFa inactive, cytoskel mod inactive, NFkB transloc pot inactive, IL1B NFkB inh inactive and VCAM1 TNFa inh 54.
Screening Cc1cc(C)cc(OCC(=O)Nc2nonc2NC(=O)COc2cc(C)cc(C)c2)c1 returned IL1B cytotox inactive, HUVEC tox TNFa inactive, cytoskel mod inactive, NFkB transloc pot inactive, IL1B NFkB inh inactive and VCAM1 TNFa inh 77.8.
Screening Cc1cc([N+](=O)[O-])cnc1NC(C)c1ccccc1 (stereo not drawn) returned IL1B cytotox inactive, HUVEC tox TNFa inactive, cytoskel mod inactive, NFkB transloc pot inactive, IL1B NFkB inh inactive and VCAM1 TNFa inh inactive.
`Cc1ccc(CSc2nc3ccccc3cc2C=O)cc1` gave IL1B cytotox 73, HUVEC tox TNFa inactive, cytoskel mod inactive, NFkB transloc pot inactive, IL1B NFkB inh 36 and VCAM1 TNFa inh 95.
Screening C=CCOc1nc2c(c(=O)n(C)c(=O)n2C)n1C returned IL1B cytotox 85, cytoskel mod inactive, NFkB transloc pot inactive, IL1B NFkB inh inactive and VCAM1 TNFa inh inactive.
For COc1ccccc1NS(=O)(=O)c1ccc2c(c1)n(C)c(=O)n2C the results were IL1B cytotox inactive, HUVEC tox TNFa inactive, cytoskel mod inactive, NFkB transloc pot inactive, IL1B NFkB inh inactive and VCAM1 TNFa inh inactive.
Screening C/C=C/COc1nc2c(c(=O)n(C)c(=O)n2C)n1C returned IL1B cytotox inactive, HUVEC tox TNFa inactive, cytoskel mod inactive, NFkB transloc pot inactive, IL1B NFkB inh inactive and VCAM1 TNFa inh inactive.
`CC(C)(C)SCCNC(=O)CN(c1ccc(F)c(Cl)c1)S(C)(=O)=O` gave IL1B cytotox inactive, HUVEC tox TNFa inactive, cytoskel mod inactive, NFkB transloc pot inactive, IL1B NFkB inh inactive and VCAM1 TNFa inh inactive.
For CCNc1nc(NC(C)C)nc(Nn2cnnc2)n1 the results were IL1B cytotox 90.3, HUVEC tox TNFa inactive, cytoskel mod inactive, NFkB transloc pot inactive, IL1B NFkB inh 96.2 and VCAM1 TNFa inh inactive.
